ugtP null kill: growth inhibition of S. aureus ugtP deletion strain. S. aureus RN4220 ugtP deletion, OD600 growth, 16 h. growth inhibition, % (concentration not given with the values). 0.54% of 330,000 active. AID 1259309; in the data active = growth inhibition above about 68%;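 also: plate controls were untreated wells for no effect and antibiotic for full effect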
Sa RN4220 lethal: S. aureus RN4220 growth inhibition | 0.33% of 330,000 active | OD600, 16 h | inhibition, % (no concentration beside the values); in the data active = inhibition above about 85%;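 also: plate controls were untreated cells for no effect and reference antibiotic for full effect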
VHR inh abs: inhibitors of human VHR1 phosphatase (DUSP3). AID 1654. 0.52% of 290,000 active. recombinant VHR phosphatase, pNPP absorbance. P51452. inhibition, % at 13.3 µM; in the data active = inhibition above about 50%
Target sequence (P51452 whole entry, looked up): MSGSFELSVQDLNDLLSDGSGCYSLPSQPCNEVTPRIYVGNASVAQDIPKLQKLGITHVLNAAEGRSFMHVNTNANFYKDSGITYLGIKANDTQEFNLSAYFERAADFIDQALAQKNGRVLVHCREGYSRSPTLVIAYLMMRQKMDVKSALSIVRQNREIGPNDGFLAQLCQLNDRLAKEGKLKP
PriA SSB inh: K. pneumoniae PriA-SSBct interaction inhibition; 0.6% of 430,000 active; inhibition, % at 33 µM; AlphaScreen SSBct-PriA binding, biotinylated peptide; in the data active = inhibition mostly above about 37%, no sharp cut-off; inactive = mostly below about 20%;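 also: plate controls were negative control peptide for no effect and reference peptide for full effect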
CCHFV vOTU inh: CCHFV vOTU protease inhibition. Pep-AMC fluorescence. inhibition, % at 11.5 µM. 0.55% of 370,000 active. AID 651958; in the data active = inhibition above about 30%; also: 0% = vehicle wells with enzyme and 100% = no enzyme wells
* hit, by the source's call; x = no result given; + = active, no number; ! = not confirmed by another sample. Most compounds without a hit are left out; they make up all but 1.5% or so of the library.

SMILES | ugtP null kill | Sa RN4220 lethal | VHR inh abs | PriA SSB inh | CCHFV vOTU inh
CN1CCCc2cc(C(CNS(=O)(=O)c3ccc(F)cc3F)N(C)C)ccc21 (stereo not given) | x | x | x | 17.0 | x
CCNC(=O)N1CCN(c2ccc(N3CCN(C(=O)NCC)[C@H](C)C3)c(C)c2)[C@H](C)C1 | x | x | x | x | 9.8
COc1ccc(Nc2c(C(=O)N3CCOCC3)cnc3ccccc23)cc1Cl | x | x | x | -4.0 | x
O=C(Cc1ccsc1)Nc1ccccc1Cc1nc(-c2ccncc2)no1 | x | x | x | 5.0 | x
COc1ccc(CCNc2oc(COc3ccccc3)nc2C#N)cc1 | 0.3 | -3.1 | 26.3 | 2.9 | -0.2
O=C(CSc1cccc2cccnc12)N1CCCC1 | 8.2 | 4.5 | -5.1 | 79.0* | -24.4
O=C(c1ccoc1)N1CCC(CNC(=O)C2(c3ccc(Cl)cc3)CCCC2)CC1 | x | x | x | -6.0 | x
Cc1cccc(NC(=O)Nc2nc(C(=O)N[C@@H](C)c3ccccc3)cs2)c1 | x | x | x | -6.0 | x
CCCCn1ccnc1C | 5.4 | 3.2 | 58.2* | -12.5 | -6.5
COc1cc(/C=C/c2cc[n+](C)cc2)ccc1OCC(=O)Nc1ccc(Cl)c(Cl)c1 | 100.1* | 78.0 | -31.7 | 6.3 | 2.9
COc1cc2nc(N3CCN(c4cc(C)ccc4C)CC3)nc(N)c2cc1OC | -4.3 | 17.3 | 2.4 | 14.3 | 4.3
COc1cc2nc(N3CCNCC3)nc(N)c2cc1OC | 9.7 | 7.8 | -5.1 | 46.4* | -55.8
CC(O)(CNC(=O)c1ccccc1S(=O)(=O)C(F)F)c1ccc2c(c1)OCO2 (stereo not given) | x | x | x | 19.0 | x
O=C(Nc1ccccc1)Nc1nc(C(=O)O)cs1 | x | x | x | 63.0* | x
O=C(NN=Cc1ccc(O)cc1)c1cc(-c2ccc3c(c2)OCO3)n[nH]1 | x | x | x | -7.5 | x
CNC(=O)Cc1ccc(NC(=O)Cc2ccc(F)cc2)cc1 | x | x | x | 0.0 | x
Cc1cccc(Nc2nc(-c3ccncc3)cs2)c1 | -11.4 | 1.0 | 50.6* | 7.1 | -2.0
O=C(Nc1ccccc1-c1cn2ccsc2n1)c1ccc(Cn2ccnc2)cc1 | x | x | x | 39.0* | x
N#CC(c1cccc(Cl)c1)c1ccc2c(C(F)(F)F)cc(C(F)(F)F)nc2n1 (stereo not given) | 96.8* | 96.6* | 0.1 | 50.6* | -2.6
COc1ccc(S(=O)(=O)NCCCn2nc(-c3ccc(F)cc3)ccc2=O)cc1OC | x | x | x | -7.0 | x
O=C(COc1ccc(Cl)cc1)Nc1nnc(SCC(=O)Nc2cc(C(F)(F)F)ccc2Cl)s1 | x | x | x | -3.0 | x
CC(Oc1ccc(C#N)cc1)C(=O)Nc1nc(-c2ccccn2)cs1 (stereo not given) | x | x | x | 109.0* | x
NNC(=O)c1ccccc1OCCOc1ccccc1 | x | x | 54.8* | -9.0 | 8.9
CN(C)C(=O)CSc1cccc2cccnc12 | -0.4 | 2.1 | -1.0 | 94.2* | -21.8
O=C1CSC(=S)N1N=Cc1ccc(O)c(O)c1O | -13.6 | 22.0 | x | 99.8* | x
SMILES | ugtP null kill | Sa RN4220 lethal | VHR inh abs | PriA SSB inh | CCHFV vOTU inh
Cc1cc(C)c2c(n1)sc1c(=O)n(CC(=O)Nc3ccccc3F)cnc12 | x | x | x | 0.0 | x
CCCOc1ccc(Cc2c(Cl)nc(SC)nc2N(C)C)cc1 | 87.3* | -2.2 | -0.3 | -9.0 | -1.8
CCCN1CCCc2cc(CCNC(=O)C(=O)NC(C)C)ccc21 | x | x | x | 22.0 | x
CCN(CC)c1ccc(C2C(C(=O)OC)=C(C)NC(C)=C2C(=O)OC)cc1 | 1.0 | 3.9 | -13.2 | -16.1 | 29.6*
CCCC(=O)NC(=S)Nc1ccc(N2CCN(C(=O)c3cccs3)CC2)cc1 | + | 96.6 | 24.4 | -5.2 | 0.8
Cc1ccc(N2CCCS2(=O)=O)cc1NC(=O)Cc1ccc(F)cc1 | x | x | x | -3.0 | x
CCCCCCNc1c([N+](=O)[O-])cc(C)cc1[N+](=O)[O-] | -0.4 | 2.7 | x | 60.4* | -5.2
CCC(=Cc1ccccc1)c1cccc2[nH]c3c(OC)cccc3c12 | 97.3* | 38.9 | x | x | x
Cc1ccc(OCc2nc(C#N)c(N3CCCCC3)o2)cc1 | 16.9 | 2.8 | 14.4 | 45.2* | 4.4
O=[N+]([O-])c1cccnc1N1CCC(c2cc(-c3ccc(Cl)cc3Cl)n[nH]2)CC1 | 36.6 | -0.6 | 6.2 | -24.3 | 13.1
Cc1csc(NC(=O)C2CCCCN2S(=O)(=O)c2ccccc2)n1 (stereo not given) | 3.4 | 2.3 | 21.8 | 1.4 | -2.2
Cn1ccc2c(N3CCCCCC3)cc3c(c21)C1CCC3O1 (stereo not given) | x | x | x | x | 1.6
CCc1ccc(C2NC(=S)NC3=C2C(=O)N(c2ccccc2OC)C(c2ccc(CC)cc2)N3)cc1 (stereo not given) | -30.6 | -2.1 | -6.1 | 7.6 | -7.5
Cc1onc(-c2c(F)cccc2Cl)c1C(=O)NC1C(=O)N2C1SC(C)(C)C2C(=O)O (stereo not given) | 100.3* | 100.5* | x | x | x
O=C1c2cc(Cl)ccc2-c2c(O)cc(Cl)cc21 | 100.0* | 99.8* | x | -0.1 | 3.8
CCC(=O)NC(c1ccc(C)cc1)c1cc([N+](=O)[O-])c2cccnc2c1O (stereo not given) | 95.3* | 94.1* | -7.9 | 4.6 | 17.2
COc1cccc(C(=O)N(CCN(C)C)c2nc3c(F)cc(F)cc3s2)c1 | x | x | x | 4.0 | x
CC1Cn2c(nc3sc4c(c3c2=O)CC(C)(C)OC4)N1CCO (stereo not given) | -5.0 | 5.8 | 53.0* | 2.5 | -31.5
CCOC(=O)N1CCN(S(=O)(=O)c2ccc(C(=O)Nc3nc(-c4ccc(Cl)s4)cs3)cc2)CC1 | x | x | x | -20.0 | x
Nn1cnnc1NN=Cc1ccc(-c2ccccc2[N+](=O)[O-])o1 | -9.6 | -2.8 | x | -12.9 | x
Oc1ccc(CNc2ccccc2)c2cccnc12 | -4.2 | 3.3 | 7.6 | -15.7 | x
COc1ccc(NC(=O)c2ccco2)cc1N1CCCC1=O | x | x | x | 16.0 | x
CCCCCC(=O)NC(=S)Nc1ccc(N2CCOCC2)cc1 | 91.1* | 1.0 | -4.1 | -11.3 | 1.4
Cc1ccc(CNC(=O)CN2C(=O)COc3ccc(C)cc32)cc1 | -2.6 | 4.3 | -1.0 | 38.6* | -4.5
Cc1nc2ccccc2c(=O)n1-c1ccc(Cl)c(NC(=O)C2CC2)c1 | x | x | x | -4.0 | x
SMILES | ugtP null kill | Sa RN4220 lethal | VHR inh abs | PriA SSB inh | CCHFV vOTU inh
O=c1cccnn1CCNS(=O)(=O)c1ccc(F)c(C(F)(F)F)c1 | x | x | x | -11.0 | x
Cc1c(NC(=S)N/N=C/c2cc([N+](=O)[O-])ccc2O)c(=O)n(-c2ccccc2)n1C | x | x | 12.0 | x | 0.1
CC(=NNc1ccccn1)c1ccc(OC(F)F)cc1 | 92.6* | 2.7 | x | -3.9 | x
COc1ccc(-c2nn(-c3ccccc3)cc2C(=O)N(C)C)cc1 | 0.9 | -0.3 | 52.6* | -2.4 | -7.2
Cc1cccc(OCCCCn2cnc3ccccc32)c1 | x | x | x | 0.0 | x
O=[N+]([O-])c1cnccc1Nc1ccccc1 | -0.4 | 9.3 | 11.9 | 1.3 | -10.4
C=CCn1c(=O)c(C(=O)Nc2ccc(C)cn2)c(O)c2ccccc21 | 100.5* | 96.2* | 10.8 | -7.7 | -7.4
COc1ccccc1-n1c(CNC(=O)COc2ccccc2)nnc1SCC(=O)Nc1ccc(F)cc1 | x | x | x | -16.0 | x
CC(=NNC(=S)N1CCC1)c1ccccn1 | x | x | x | 72.0* | 5.9
C#Cc1ccc(CN2CCCC(C(=O)Nc3ccccc3Oc3cccnc3)C2)cc1 (stereo not given) | x | x | 55.6* | 10.1 | 7.0
N#Cc1c(NC(=S)NC(=O)Cc2cccs2)sc2c1CCCCC2 | 87.0* | -5.1 | 20.9 | -7.3 | 4.3
COc1cccc(-c2sc3ccccc3c2-c2ccc(OCCN3CCCC3)cc2)c1 | x | x | x | 26.0 | 0.7
